Compound activity as filed in PubChem.
DT40 TDP1 no CPT – qHTS for Inhibitors of human tyrosyl-DNA phosphodiesterase 1 (TDP1): qHTS in cells in absence of CPT. DT40 Tdp1-/- hTDP1 cells, no CPT, ATP luminescence, 48 h. Potency, µM (titrated, usually from 46.2 µM), inactives show at the top dose activity change, negative = growth inhibition, actives largely listed as inhibitors. hit rate 15% among 420,000. AID 686978, 2013; note: potency is the fitted concentration of half-maximal effect; % is set by controls: 0 for no effect and ±100 for the full control effect; nearly all actives have a fitted effect of over 55% in size
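Chicken DT40 Tdp1-/- cells complemented with human TDP1, screened without camptothecin (DMSO vehicle only), 400 cells/well. Compounds pin-transferred, cells incubated at 37 °C for at least 48 hr. Growth read as ATP-dependent luminescence (CellTiter-Glo, 30 min at RT).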
miR-21 act – qHTS Assay for Modulators of miRNAs and/orActivators of miR-21; HeLa miR-21 FLuc reporter, luciferase, 48 h; Potency, µM (titrated, usually from 38.3 µM), without a hit: at the top dose activity change, positive = activation, actives largely listed as activators; 340,000 tested, under 10 active; AID 2288, 2010;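 note: % of control where 0% means no effect; miR-21 action dims this reporter so a rising signal means less miR-21 action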
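Luminescence from a firefly luciferase reporter carrying a miR-21 binding site downstream, stably expressed under a CMV promoter in HeLa cells that make miR-21 endogenously, reports miRNA modulation after 48 h compound exposure up to approximately 40uM final.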
DT40 TDP1 CPT – qHTS for Inhibitors of human tyrosyl-DNA phosphodiesterase 1 (TDP1): qHTS in cells in presence of CPT | chicken DT40 Tdp1-/-;hTDP1 cells + 20 nM CPT, ATP luminescence, 48 h | Potency, µM (top dose mostly 46.2 µM), without a hit: top-dose activity change, negative = growth inhibition, usual class: inhibitors | hit rate 12% among 420,000 | AID 686979, 2013; note: potency is the fitted concentration of half-maximal effect; % is set by controls: 0 for no effect and ±100 for the full control effect; nearly all actives have a fitted effect of over 55% in size
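Chicken DT40 Tdp1-/- cells stably complemented with human TDP1 were seeded at 400 cells/well in medium containing 20 nM camptothecin, exposed to pin-transferred compounds, and grown at 37 °C for at least 48 hr. Viability was read as ATP luminescence.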
uPA surface inh – qHTS for Inhibitors of Cell Surface uPA Generation; cell surface uPA generation assay, qHTS; Potency, µM (doses to about 38.3 µM), for inactives: top-dose activity change, negative = inhibition, actives largely listed as inhibitors; hit rate 0.31% among 330,000; active = well fitted inhibition curve with a large enough effect; inconclusive = small, poorly fitted or top-dose-only effect; inactive = no such curve, though single readings can be large or run the other way; tested in mouse RAW 264.7 cells; note: potency is the fitted concentration of half-maximal effect; % is set by controls: 0 for no effect and ±100 for the full control effect; nearly all actives have a fitted effect of over 55% in size
TDP1 inh – qHTS Assay for Inhibitors of Tyrosyl-DNA Phosphodiesterase (TDP1); Potency, µM (top dose mostly 130 µM), for the others: top-dose activity change, negative = inhibition, actives largely listed as inhibitors; Tyrosyl-DNA phosphodiesterase 1 (Homo sapiens), Q9NUW8; recombinant TDP1, AlphaScreen DNA substrate cleavage; hit rate 0.28% among 350,000; note: potency is the fitted concentration of half-maximal effect; % is set by controls: 0 for no effect and ±100 for the full control effect; nearly all actives have a fitted effect of over 40% in size
Target sequence (Q9NUW8 whole entry, looked up): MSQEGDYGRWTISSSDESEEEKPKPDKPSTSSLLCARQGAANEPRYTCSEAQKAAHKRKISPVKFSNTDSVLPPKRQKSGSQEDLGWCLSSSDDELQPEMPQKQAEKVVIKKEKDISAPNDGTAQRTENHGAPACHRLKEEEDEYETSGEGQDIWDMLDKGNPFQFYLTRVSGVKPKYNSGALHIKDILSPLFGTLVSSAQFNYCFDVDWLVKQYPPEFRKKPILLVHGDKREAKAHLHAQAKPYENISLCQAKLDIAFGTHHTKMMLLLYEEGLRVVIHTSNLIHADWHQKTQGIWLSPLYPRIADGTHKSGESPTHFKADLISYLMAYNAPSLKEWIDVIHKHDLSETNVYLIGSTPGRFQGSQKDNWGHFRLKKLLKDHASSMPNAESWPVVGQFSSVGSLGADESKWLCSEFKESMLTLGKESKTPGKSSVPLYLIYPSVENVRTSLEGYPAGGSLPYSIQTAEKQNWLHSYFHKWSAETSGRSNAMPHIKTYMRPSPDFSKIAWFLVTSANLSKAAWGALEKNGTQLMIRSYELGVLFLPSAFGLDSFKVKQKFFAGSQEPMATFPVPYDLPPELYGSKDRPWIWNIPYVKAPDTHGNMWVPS
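Here, a 5' biotin and 3' phosphotyrosine-FITC DNA oligonucleotide reports Tdp1 activity: intact substrate bridges AlphaScreen beads, while cleavage leaves a 3' phosphate and drops signal. All incubations at room temperature.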
* hit, by the source's call; ? = inconclusive; . = no result given. An excerpt weighted towards active compounds, which were near 16% of everything screened. Unless noted, calls come from the whole dose curve; as a rule, active = well fitted curve in the direction sought with a large enough effect; inconclusive = small, poorly fitted or top-dose-only effect, or another doubt; inactive = no such curve, though single readings can be large; an effect the other way counts as inactive or inconclusive.

SMILES	DT40 TDP1 no CPT	miR-21 act	DT40 TDP1 CPT	uPA surface inh	TDP1 inh
Cc1cccc(-n2c(SC(C)C(=O)O)nc3sc4c(c3c2=O)CCCC4)c1 (configuration not stated)	13%	-21%	?	4%	.
CCC1CCCCN1C(=O)CN1C(=O)c2ccccc2S1(=O)=O (configuration not stated)	-14%	.	7%	3%	5%
CCOc1ccccc1Nc1sc(C(=O)c2ccc(Cl)cc2)c(N)c1C#N	?	13%	?	.	-1%
COc1ccccc1CNS(=O)(=O)c1ccc2c(c1)CC(C)N2C(C)=O (configuration not stated)	18µM*	3%	?	.	-1%
Cc1ccc(N2C(=O)N(CC(=O)Nc3cc(C)cc(C)c3)C(=O)C2C)cc1 (configuration not stated)	?	-1%	?	0%	3%
Cc1ccc2c(c1)cc(CN(Cc1ccco1)S(=O)(=O)c1ccccc1)c1nnnn12	21µM*	-3%	13µM*	2%	0%
COc1ccc(/C=C(/C(=O)c2cccs2)N2C=CC=CC2=C(C#N)C#N)cc1	1.2µM*	?	1.2µM*	?	8%
CC(C)(CN1CCCC1)NS(=O)(=O)c1ccc(Cl)cc1	-23%	-2%	3%	1%	.
CCc1ccccc1NS(=O)(=O)c1ccc(OC)c2ncccc12	10µM*	22%	18µM*	11%	3%
COCCCNC(=O)c1c(N)n(-c2ccccc2)c2nc3ccccc3nc12	18µM*	5%	?	-2%	-1%
COC(=O)[C@@]12C[C@@H](CC(=O)NCc3ccc(C)o3)C(=O)N(Cc3cccc4ccccc34)C1=CCC(C)(C)C2	16µM*	.	21µM*	.	.
Cc1nc2c(ccc3c2ccc2nc(C)sc23)s1	2%	-9%	12%	2%	7%
O=C(CSc1nnc(-c2cccs2)n1-c1ccccc1)N1CCCc2ccccc21	16µM*	16%	?	.	3%
CC(/C=C/c1ccccc1)=N\NC(=O)c1ccncc1	-14%	-6%	-19%	-3%	6%
CCC(Sc1nc2cc3c(cc2c(=O)n1CCCC(=O)NCc1ccc(OC)cc1)OCO3)C(=O)NCCCOC (configuration not stated)	?	4%	3%	.	1%
C/C(=N\NC(N)=O)c1cccc(Cl)c1	-21%	-13%	?	3%	-2%
CCOC(=O)c1ccc(Nc2cc(C)nc3ncnn23)cc1	-6%	-15%	-3%	.	6%
Cc1ccc(S(=O)(=O)N2CCOCC2)cc1NC(=O)COc1ccc2c(C)cc(=O)oc2c1	?	10%	?	6%	2%
COc1ccc(CN2CCN(C(=O)c3ccc(CNS(=O)(=O)c4ccc(C)cc4)cc3)CC2)c(OC)c1OC	13µM*	14%	13µM*	6%	1%
CCCCC[C@H]1CN(CCCC)C(=O)[C@@H]1CC(=O)NCc1ccccc1	?	11%	-28%	9%	.
C[n+]1ccc(/C=C/c2c[nH]c3ccc(F)cc23)cc1	0.82µM*	26%	1.6µM*	-4%	.
O=C(CSc1nnc(-c2ccc(Cl)cc2)n1Cc1ccco1)c1cccs1	21µM*	-13%	?	-15%	12%
Cc1ccc(/C=N/NC(=O)c2csc(C)c2)o1	-10%	-38%	6%	.	1%
Cc1ccc2nc(C)c(Cl)c(=O)n2c1	-4%	-1%	5%	2%	4%
CC1C/C(=N/NC(=O)c2ccc(CSc3nc4ccccc4[nH]3)cc2)CC(C)(C)C1 (configuration not stated)	-27%	-16%	-26%	0%	5%
C=CCOc1ccc(NC(=O)C(=O)NCCCn2ccnc2)cc1	-8%	1%	-14%	.	4%
Cc1c(NS(=O)(=O)c2ccc3nc(COc4ccccc4Cl)[nH]c3c2)c(=O)n(-c2ccccc2)n1C	-17%	-14%	?	1%	8%
CCCCC(Sc1nc2cc3c(cc2c(=O)n1CCCC(=O)NCc1ccc(OC)cc1)OCO3)C(=O)OCC (configuration not stated)	4.6µM*	?	4.6µM*	.	4%
